Experimental data from PubChem BioAssay AID570 (The Scripps Research Institute Molecular Screening Center, 2006).
Among all 65,000 compounds or so, about 45 (0.07%) were called active.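 Rule for the calls: active = inhibition above the mean of compound-free control plate wells plus 3 SD (cut at about 14% in these data); inactive = the rest.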 The list comes from a sample in which actives are over-represented; it also holds similar structures and randomly drawn compounds.

target: Collagenase 3 (Homo sapiens) (UniProt P45452); experiment: human MMP13 inhibitors, primary screen, biochemical, FRET peptide cleavage (AID 570); details: MMP-13 fTHP FRET cleavage, Mca fluorescence; at 4 µM; active compounds read high;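 note: 0% = DMSO wells and 100% = wells with reference MMP-13 inhibitor after basal subtraction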

inhibition, inactive:
COc1ccc(O)c(C(=O)c2cnc3onc(C(C)C)c3c2)c1 8.5%
COc1ccc(OC)c(NC(=O)CCN2CCC(C)CC2)c1 3.7%
C=CCOc1ccc(C2/C(=C(\O)c3c(C)[nH]c(C(=O)OC)c3C)C(=O)C(=O)N2CCN(C)C)cc1 (stereo not drawn) 2.9%
Cc1ccc(NC(=O)Cn2nc(C)c3ccccc3c2=O)c(C)c1 0.6%
CC1C=CCC2C(=O)N(c3cccc(C(=O)N4CCCCCC4)c3)C(=O)C12 (stereo not drawn) 4.6%
Cc1ccc(-n2nc3cc(Cl)c(NC(=O)c4ccco4)cc3n2)cc1 -66.9%
CC12CCC(C(=O)N3CCN(c4ncccn4)CC3)(c3nc4ccccc4nc31)C2(C)C (stereo not drawn) 0.1%
CC1(C)CC(=O)C(C=NCc2cccnc2)=C(O)C1 2.8%
COc1cc2ccccc2cc1C(=O)Nc1ccc(S(=O)(=O)Nc2cc(C)on2)cc1 -1.9%
O=C(CSc1nnc(-c2c[nH]c3ccccc23)n1-c1ccc(F)cc1)NCc1ccco1 6.1%
O=C(CN1C2CCC1CC(NC(=O)C1CC1)C2)NCc1ccccc1 (stereo not drawn) -1.1%
CC1CCN(C(=O)Cn2cc(C(=O)c3ccco3)c3ccccc32)CC1 -1.8%
CCn1c(SCC(=O)c2ccc(Cl)s2)nnc1-c1cccs1 -2.1%
CCOC(=O)n1c(SCC(=O)N(CC)CC)nc2ccccc21 -1.9%
CCOC(=O)CSc1nnc(CNc2ccc(F)cc2)o1 -2.2%
Cc1noc(C)c1S(=O)(=O)N1CCCC(C(=O)Nc2nccs2)C1 (stereo not drawn) 6.5%
CCOC(=O)C1=C(C)NC(C)=C(C(=O)OCC)C1c1ccccn1 -0.7%
Cc1[nH]c2ccccc2c1C(=O)CSCC(=O)O -0.3%
O=C(Cn1c(-c2cncs2)nc2ccccc21)NC1CCCC1 -3.3%
Cn1c(=O)c2c(nc(SCCNS(=O)(=O)c3ccccc3)n2C)n(C)c1=O -2.9%
N#CCSc1nc2ccccc2c(=O)n1-c1ccccc1 -3.9%
O=C(O)CCSc1nnc(-c2ccccc2)n1-c1ccccc1 -3.8%
CCCCCCC(=O)N(O)C1CC(=O)N(c2ccccc2)C1=O (stereo not drawn) 1%
COc1ncnc2c1N=C1CC(C)(C)CC(N)=C1S2 1.4%
CCN(CC)Cc1c(C(=O)OC)nnn1-c1nonc1N -0.9%
COc1ccc(NS(=O)(=O)c2ccc(NC(=O)C(C)(C(F)(F)F)C(F)(F)F)cc2)nn1 -10.5%
CC1(C)Cc2ccccc2-c2nnc(-c3cccc(O)c3)n21 -1.1%
Cc1cccc(N2CCN(S(=O)(=O)c3ccc4c(c3)c(=O)n(C)c(=O)n4C)CC2C)c1 (stereo not drawn) 4.1%
CC(C)n1c(NCc2c[nH]c3ccccc23)nc2ccccc21 -5.6%
Cc1cc(NC(=O)CN2CCCCC2C)nc2c1c(=O)oc1ccccc12 (stereo not drawn) 0.1%
CCOC(=O)c1sc(=S)n(-c2cccc(OC)c2)c1N 5.8%
COc1ccccc1NC(=O)CSc1nnc(-c2ccoc2C)n1CCc1ccccc1 -3.7%
COc1cccc(NC(=O)C(C)Oc2ccccc2)c1 (stereo not drawn) 2.2%
COc1ccccc1N(CC(=O)N1CCCCC1)S(=O)(=O)c1ccccc1 2.1%
O=C(CC1Oc2ccccc2NC1=O)NCCCN1CCN(Cc2ccccc2)CC1 (stereo not drawn) -2%
C=CCn1c2ccccc2c2nnc(SC(CC)C(=O)Nc3nc(C)c(C(=O)OCC)s3)nc21 (stereo not drawn) 2.6%
O=C(OCc1ccccc1F)c1ccc2c(c1)OCCO2 -0.1%
CCc1nnc(NC(=O)c2c(O)c3c([nH]c2=O)CCCC3)s1 -11%
C=CCNC(=O)c1cc(-c2ccccc2O)on1 6%
Cc1cc(C)nc(N2C(=O)CC(Cc3ccccc3)C2=O)n1 (stereo not drawn) 2.4%
Cc1ccsc1-c1nc(CSCC(=O)NCCN2CCCC2)c(C)o1 -72.5%
Cc1ccc(C(C)C)c(OCc2nnc(SCC(=O)Nc3nccs3)n2C)c1 -0.8%
CCn1c(COc2ccccc2)nnc1SCC(=O)Nc1ccc2c(c1)OCCO2 0.5%
COCCCNC(=O)C1CC(=O)N(c2ccc(C)cc2)C1 (stereo not drawn) -1.3%
COc1ccccc1N1CC(O)=C(c2nc3ccccc3s2)C1=N -5.8%
C=CCNc1nnc(C)c2ccccc12 3.5%
Cc1cccc(-n2c(Cc3cc(=O)[nH]c(=O)[nH]3)nnc2SC(C)C)c1 2.4%
CCCCN(C)C(=O)c1ccc2c(c1)N(CC)C(=O)c1ccccc1S2(=O)=O -4.5%
Cc1ccccc1C(OCC(O)CN1CCCCC1CCO)c1ccccc1 (stereo not drawn) 1.3%
O=C(CN1CCN(c2ncc(C(F)(F)F)cc2Cl)CC1)Nc1ccc2c(c1)OCO2 2.7%
O=C(C(NS(=O)(=O)c1cccc2nsnc12)c1ccccc1)N1CCN(c2ccccn2)CC1 (stereo not drawn) 7.2%
CCOC(=O)Cn1c(SC)nc2sc3c(c2c1=O)CC(C)(C)OC3 1.7%
CCC/C(O)=C1\C(=O)CC(C)(C)CC1=Nc1ccccc1OC -1.2%
N#CC1=C(N)Oc2n[nH]c(CSc3ccccc3)c2C12C(=O)Nc1ccccc12 (stereo not drawn) 1.5%
Cc1cccc(-n2c(O)c(C=Nc3ccccc3N)c(=O)[nH]c2=O)c1 -15.8%
CCN1CCN(Cc2c(O)ccc3c(=O)c(-c4ccc(OC)c(OC)c4)c(C(F)(F)F)oc23)CC1 4.7%
O=C(CCCN1C(=O)CCC1=O)Nc1ccc(Cl)c(C(F)(F)F)c1 1.9%
CN(C)/C=C/c1c(C#N)c(=O)ncn1Cc1ccccc1 2.5%
COC(CCN(C)C)(c1ccccc1)c1ccccc1 -0.2%
Cc1ccc(S(=O)(=O)c2c(N)n(C)c3nc4ccccc4nc23)cc1 -244%
COCCNCCOCCOc1cccc(OC)c1 -0.9%
CCOC(=O)C1(c2ccccc2)NC(c2ccc(N(C)C)cc2)C2C(=O)N(C)C(=O)C21 (stereo not drawn) -4.8%
O=C(COc1ccccc1)N1CCc2ccccc2C1 1.4%
CCc1nnc(NC(=O)c2nc3nccc(C)n3n2)s1 1.3%
O=C(CCC(=O)OCC(F)(F)C(F)F)NCc1ccccc1 1.8%
Cn1c(=O)n(CCc2ccccc2)c(=O)c2c1nc1n2CCCN1c1ccccc1 -0.2%
CCOC(=O)CSc1nc2c(sc(=S)n2CCc2ccccc2)c(=O)n1Cc1ccco1 2.4%
CC(C)C[C@H](NC(=O)[C@@H]1O[C@H]1C(=O)O)C(=O)NCCCCN=C(N)N 0.7%
CCOc1nc(-c2ccc(OC)cc2)ccc1-c1noc(-c2cc(OC)c(OC)c(OC)c2)n1 -11.5%
N#CC(C(=O)c1ccc(S(=O)(=O)N2CCCCCC2)cc1)c1nc2ccccc2[nH]1 (stereo not drawn) -11.8%
CCCN1CC=C2C(C#N)=C(N)C(C#N)(C#N)C(c3cc(OC)ccc3OC)C2C1 (stereo not drawn) -14.3%
CC(C)OC(=O)c1cc(NC(=O)C2C3CCC(O3)C2C(=O)O)cc(C(=O)OC(C)C)c1 (stereo not drawn) -25.2%
CCCn1c(SCC(=O)N2CCc3ccccc32)nnc1-c1ccncc1 -0.9%
CCOC(=O)N1CCC(NC(=O)Cn2cc3c(n2)CCCCC3)CC1 3%
NC(CSC12CC3CC(CC(C3)C1)C2)C(=O)O (stereo not drawn) 2.6%
COC(=O)c1ccc(S(=O)(=O)c2ccc(C(=O)OC)s2)s1 -1.3%
CCOC(=O)N1CCC(Nc2c(NCCCN3CCN(c4ccc(OC)cc4)CC3)c(=O)c2=O)CC1 2.1%
CC(C)(C)n1nnnc1C(c1cccs1)N(Cc1cccnc1)CC1CCCO1 (stereo not drawn) -3.9%
Cc1ccccc1NC(=O)NCc1ccco1 2.4%
Cc1cc(Nc2cccc(C)c2C)n2ncnc2n1 6.6%
COc1cc(C(O)c2nc3ccccc3n2C)cc(OC)c1OC (stereo not drawn) 1%
Cc1ccc(S(=O)(=O)NCC(=O)OCC(=O)N2CCc3ccccc32)cc1 -2.9%
O=C(CSc1nnc(-c2cccs2)n1-c1ccccc1)N1CCN(C(=O)c2ccco2)CC1 2.3%
CC(C)(C)n1nnnc1C(c1ccc2ncccc2c1)N1CCSCC1 (stereo not drawn) -2.5%
COC(=O)c1ccc(Oc2nc(NC(C)C)nc(SC)n2)cc1 0.3%
COc1ccc(N2CCN(C(=O)CSc3nnc4ncccn34)CC2)cc1 4.1%
Cc1oc(-c2cccc(Cl)c2)[n+]([O-])c1C -6.2%
CN(C(=O)C1CCOC1)c1nnc(-c2cccnc2)s1 (stereo not drawn) -4.2%
CCCCNC(=O)c1c[nH]c2ccc(S(=O)(=O)Nc3ccc(OCC)cc3)cc2c1=O -4.5%
CCC(C)(C)NC(=O)C(c1cccn1C)N(Cc1ccc(C)cc1)C(=O)Cn1nnc2ccccc21 (stereo not drawn) 2.1%
CCOC(=O)CSc1nnc(CNC(=O)c2cccs2)n1-c1cc(OC)ccc1OC -0.5%
CC1CCCC(NC(=O)CN2CCN(Cc3ccc(Cl)cc3)C2=O)C1C (stereo not drawn) -0.6%
CC1(C)Oc2ccc3ccc(=O)oc3c2/C(=C/NCCO)C1=O 2.5%
CCOC(=O)N1CCN(S(=O)(=O)c2cc(Br)cc3c2N(C(=O)C2CC2)CC3)CC1 3%
CCC(=O)Nc1ccc2c(c1)nc(CCN1CCN(C)CC1)n2C -0.5%
C=CCn1cnc2scc(-c3ccccc3)c2c1=O 0.5%
CCN1C(=O)/C(=C\N2CCN(c3ccccc3)CC2)SC1=S 3.4%

inhibition, active:
CCN1C(=O)/C(=C2/Sc3ccccc3N2CCCS(=O)(=O)O)SC1=S 17.1%
